# Compound activity deposited in PubChem BioAssay by National Center for Advancing Translational Sciences (NCATS).
# NPC1 prom act: NPC1 promoter activation; Huh7 NPC1 promoter luciferase reporter, 24 h; Potency, µM (series often up to 9.22 µM), for the others: at the top dose activation, usual class: activators; 2.4% of 320,000 active; AID 485313; note: % of control where 0% means no effect; nearly all actives have a fitted effect of over 60% in size
#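 Cells: Huh7 expressing luciferase under the NPC1 promoter, 1500/well. Seeded 2 h, compound added, incubated 24 h at 37 °C. Luciferase reagent, 10 min ambient, then luminescence.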
# FLuc modulator: counter-screen for miR-21 project: firefly luciferase inhibitors or activators | purified FLuc, Km substrates, luminescence inhibition | Potency, µM (series often up to 57.5 µM), inactives show at the highest dose activity change, negative = inhibition, actives largely listed as inhibitors | 6.9% of 360,000 active | AID 588342;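 note: plate controls were vehicle for no effect and reference inhibitor for full effect; nearly all actives have a fitted effect of over 55% in size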
# Target sequence (P08659 whole entry, looked up): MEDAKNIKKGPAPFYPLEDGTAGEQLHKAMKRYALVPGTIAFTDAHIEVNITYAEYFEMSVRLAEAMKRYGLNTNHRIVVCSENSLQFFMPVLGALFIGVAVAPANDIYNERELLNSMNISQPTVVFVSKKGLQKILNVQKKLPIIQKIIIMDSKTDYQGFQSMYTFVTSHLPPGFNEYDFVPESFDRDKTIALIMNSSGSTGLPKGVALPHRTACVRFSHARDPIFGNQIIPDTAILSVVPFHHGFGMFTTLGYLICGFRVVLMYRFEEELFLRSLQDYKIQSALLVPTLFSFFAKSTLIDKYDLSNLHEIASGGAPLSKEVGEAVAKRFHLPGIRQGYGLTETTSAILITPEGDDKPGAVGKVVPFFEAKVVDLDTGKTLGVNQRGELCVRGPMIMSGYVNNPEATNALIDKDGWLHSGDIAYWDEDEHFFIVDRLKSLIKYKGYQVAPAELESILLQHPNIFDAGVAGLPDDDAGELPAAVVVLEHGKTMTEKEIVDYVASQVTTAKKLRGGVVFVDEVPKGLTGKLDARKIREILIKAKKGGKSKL
#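 Biochemical qHTS of compounds, final roughly 60 µM downward over six points, against 10 nM purified firefly luciferase using Km concentrations of substrates (10 uM D-luciferin, 10 uM ATP) in Tris acetate pH 7.5 buffer; luminescence output.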
# ELG1 repair inh: ELG1-dependent DNA repair inhibition; Potency, µM (doses to about 46.1 µM), for the others: top-dose activity change, negative = inhibition, hits mostly inhibitors; 2.3% of 330,000 active; HEK293T ELG1-luciferase reporter, luminescence, 16 h; DNA damage induced by 5-fluorouridine; AID 504467; note: % is set by controls: 0 for no effect and ±100 for the full control effect; nearly all actives have a fitted effect of over 55% in size
#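 Reporter activity after DNA damage by 5-fluorouridine is monitored. Compound-treated cells incubate 16 hr at 37 °C, then ONE-Glo is added for 30 min before luminescence reading.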
# ELG1 genotox: induces genotoxicity in HEK293T cells with luciferase-tagged ELG1. HEK293T ELG1-luciferase reporter, luminescence, 16 h. Potency, µM (top dose mostly 46 µM), for the others: at the highest dose activity change, positive = activation, hits mostly activators. 1.3% of 330,000 active. AID 504466; note: % of control where 0% means no effect; nearly all actives have a fitted effect of over 60% in size
#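 ELG1-luciferase HEK293T cells, 2,000/well; compound pinned in; 16 hr, 37 °C, 5% CO2; ONE-Glo, 30 min RT; luminescence on CCD imager.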
# Rab9 promoter act: activators of Rab9 promoter; Huh7 Rab9 promoter-luciferase reporter, luminescence, 24 h; Potency, µM (highest dose often 9.22 µM), for the others: top-dose activation, negative = inhibition, most hits filed as activators; 2.8% of 320,000 active; note: % of control where 0% means no effect; nearly all actives have a fitted effect of over 60% in size
#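 Cells were plated at 1500 per well in reduced-serum medium with 10% FBS and left 2 h. Compound in DMSO was then added for 24 h at 37 °C. Reporter signal was read by luminescence after 10 min with luciferase detection reagent.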
# SMN2 splice enh: increases expression of the SMN2 splice variant; HEK293 SMN2-luciferase splicing reporter, luminescence, 30-36 h; Potency, µM (doses to about 46.1 µM), inactives show at the top dose activity change, positive = activation, hits mostly activators; 2.8% of 210,000 active; AID 1458; note: % of control where 0% means no effect; nearly all actives have a fitted effect of over 55% in size
#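 HEK293 cells carry an SMN2 […]–luciferase reporter in which exon 7 inclusion puts luciferase in frame. Cells were plated 10-12 h before compound addition, then incubated 30-36 h at 37C. ONE-Glo luminescence was read; sodium butyrate at 4.5 mM final served as control.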
# * hit, by the source's call; ? = inconclusive; / = no result given; [ ] = remark or other dose. An excerpt weighted towards active compounds, which were near 9.4% of everything screened. Calls come from the whole dose curve; as a rule, active = well fitted curve in the direction sought with a large enough effect; inconclusive = small, poorly fitted or top-dose-only effect, or another doubt; inactive = no such curve, though single readings can be large; an effect the other way counts as inactive or inconclusive. Potency is the fitted concentration of half-maximal effect.
SMILES,NPC1 prom act,FLuc modulator,ELG1 repair inh,ELG1 genotox,Rab9 promoter act,SMN2 splice enh
Cc1nc(NC2CCCCC2)c2nc(-c3ccccc3)n(CCCN3CCOCC3)c2n1,/,/,/,/,/,-33%
CC(=O)Nc1ccc(S(=O)(=O)N2CCC(n3c(C)nc4cccnc43)CC2)cc1,/,-7%,/,/,/,/
Cc1cc(C)c2oc(C(=O)Nc3c(C)n(C)n(-c4ccccc4)c3=O)cc(=O)c2c1,/,-1%,/,/,/,-4%
O=c1c2ccccc2n2c(-c3ccccc3F)nnc2n1CCc1ccccc1,/,1%,/,/,/,/
COC(=O)c1cc(OC)c(OC)cc1NC(=O)CCc1ccc(C)o1,-2%,-1%,?,-10%,-2%,3%
Cc1ccsc1/C=C/c1ccc2ccccc2n1,2µM*,1.7µM*,?,?,2.2µM*,0.89µM*
CCOC(=O)C(C)Sc1ncnc2c1nnn2-c1ccc(F)cc1 (centres undefined),?,12µM*,?,17%,?,17%
CCC(=NCc1ccco1)c1c(C(F)(F)F)[nH]n(-c2nc3ccccc3s2)c1=O,?,7.6µM*,?,9.2µM*,?,17%
COc1ccc(S(=O)(=O)N2CCOC2CNC(=O)C(=O)NCCc2c[nH]c3ccccc23)cc1C (centres undefined),-5%,4%,26µM*,-8%,1%,-58%
CCC(C)(C)OC,/,/,/,/,/,0%
CN1C(=O)/C(=C/c2ccc(C(F)(F)F)cc2)Sc2ccc(C(=O)N3CCN(c4ccccn4)CC3)cc21,-6%,8.5µM*,?,-12%,-6%,/
COc1cccc(CN2CCN(CC(=O)Nc3ccccc3Cl)CC2)c1,1%,-1%,13µM*,-1%,6%,-20%
O=C(N/N=C/c1ccccc1OCC(=O)N1CCCC1)C(=O)Nc1ccccc1F,1%,9.5µM*,?,11%,-4%,12%
Cc1ccccc1C(=O)Nc1ccc(OCc2cc(=O)n3cccc(C)c3n2)cc1,/,-5%,/,/,/,/
Cc1ccc(O)c(C(=O)CC(=O)c2cccc(F)c2)c1,?,-7%[2.3 µM],?,7%,?,35µM*
COc1ccccc1N(CC(=O)Nc1cc(S(=O)(=O)N(C)C)ccc1C)S(=O)(=O)c1cccs1,/,/,23µM*,-4%,/,/
CC(C)Nc1ncnc2c1cnn2-c1ccc(Cl)cc1,0.28µM*,0.54µM*,?,0.37µM*,0.32µM*,1.3µM*
C/C(=N\Nc1ccccn1)c1ccc2c(c1)OCO2,?,21µM*,?,?,3.2µM*,/
CN(CC(=O)Nc1ccc(Cl)c(Cl)c1)C(=O)c1cccc2cccnc12,-5%,3%,-21%,0%,4%,/
COc1cc2c(cc1NC(=O)Nc1ccc(C)cc1)oc1ccccc12,16%,-15%,?,2%,23%,-8%
CC1CCC/C(=C\Nc2ccc(C(=O)O)cc2)C1=O (centres undefined),?,4.8µM*,?,?,?,/
Cc1cccc(NS(=O)(=O)c2ccc3[nH]c(=O)ccc3c2)c1C,/,-6%,/,/,/,/
C1CCCNCC1,/,/,/,/,/,-3%
CCS(=O)(=O)N1Cc2ccccc2CC1C(=O)Nc1cccc(OC)c1 (centres undefined),8%,?,2.3µM*,0%,12%,/
CCOc1ccccc1CNC(=O)C1CCN(c2nnc(-n3c(C)ccc3C)s2)CC1,/,4%,/,/,/,/
CC(=O)c1cccc(NC(=O)c2cnn(-c3cccc(C)c3)c2-n2cccc2)c1,/,0%,/,/,/,/
O=C(COc1ccccc1F)OCC(=O)N1CCc2ccccc21,2%,?,18%,-1%,?,/
CC(C)[C@H](NC(=O)OC(C)(C)C)C(=O)N1CCC(C(=O)N[C@@H](C)C(=O)Nc2ccc(F)cc2)CC1,-3%,1%,5%,-4%,0%,/
O=C(Nc1ccc(NC(=O)c2cc3ccccc3o2)cc1)c1ccc2c(c1)OCCO2,-13%,-2%,?,10%,-13%,-33%
